In the library only some 21% were active in any assay of this set; here they are far more common.
Pf growth 96h = P. falciparum growth inhibition at 96 hours; hit rate 6.9% among 320,000; Potency, µM (titrated, usually from 28.7 µM), most hits filed as inhibitors; P. falciparum luciferase reporter growth, 96 h
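96 h incubation, 37 C, 5% CO2, of luciferase-reporter P. falciparum-infected RBCs (2% hematocrit, 0.05% parasitemia final) with test compounds; endpoint luminescence.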
NS1 inh = blocks influenza NS1 protein function; Potency, µM (series often up to 46.1 µM); hit rate 0.4% among 270,000; calls by dose curve; also: actives are rising curves; nearly all actives have a fitted effect of over 50% in size
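In this qHTS, NS1 from influenza A is expressed in budding yeast, where it slows growth. Cells are switched from glucose to 2% galactose medium (pH 6.0, -URA), treated with compound, and growth recovery is read at OD600.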
Shiga toxin inh = Shiga toxin inhibition | Vero cells, Shiga toxin protein synthesis inhibition reporter | inhibition, % at 38.7 µM | hit rate 9.2% among 290,000 | AID 2315; in the data active = inhibition mostly above about 28%, no sharp cut-off; inactive = mostly below about 43%
Pf growth 48h = inhibits P. falciparum growth in the first generation, 48 h. P. falciparum luciferase growth in erythrocytes, 48 h. Potency, µM (titrated, usually from 28.7 µM), hits mostly inhibitors. hit rate 5.9% among 310,000
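First compound was added to culture medium, then infected red cells at 0.1% parasitemia and 2% hematocrit (final). After incubation at 37 C under 5% CO2, luciferase detection reagent was dispensed and light output recorded.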
CHX counter = counter-screen hit for Shiga toxin inhibitors, cycloheximide. cell reporter, cycloheximide protein synthesis inhibition counterscreen. max response, %. hit rate 12% among 300,000; in the data active = max response mostly above about 13%, no sharp cut-off; inactive = mostly below about 14%; also: read at 38.3 µM for the half of the compounds with a filed dose
Large screens that a line does not name were inactive. Unless noted, calls follow the shape of the dose curve; as a rule, active = well fitted inhibition curve with a large enough effect; inconclusive = small, poorly fitted or top-dose-only effect, or another doubt; inactive = no such curve, though single readings can be large or run the other way.

COC(=O)CN1C(=O)C(O)(CC(=O)c2ccc(C)cc2)c2ccccc21 (stereo unspecified)	Pf growth 96h inconclusive
CCOC(=O)Cn1c2c(c(=N)c3c1CCC3)CCC2	Pf growth 48h 1.04µM
Cc1ccc(NC(=O)Cn2c(=O)c3cccn3c3ccccc32)cc1	Pf growth 96h inconclusive
COC(=O)c1ccccc1NC(=O)CSc1nc(O)cc(=O)n1C1CCCC1	Pf growth 96h inconclusive, NS1 inh inconclusive
Cc1nn(Cc2cccc(C(=O)NC34CC5CC(CC(C5)C3)C4)c2)c(C)c1Br	Pf growth 96h 8.28µM, Pf growth 48h 14.7µM
COc1ccc(CCC(=O)NC(C)C2CCCO2)cc1 (stereo unspecified)	Pf growth 96h inconclusive
C/C(=N\Nc1ccc(Cl)cc1)c1ccccn1	Shiga toxin inh 74, CHX counter 23 (no result: Pf growth 48h)
COc1ccccc1CNc1nc(-c2cc(C)n(C)c2C)cs1	Pf growth 48h inconclusive (no result: NS1 inh)
COc1ccc(OCC(=O)N/N=C(\CCC(=O)O)c2cccs2)cc1	none (no result: NS1 inh)
Cc1nc2nc(C)c(NS(=O)(=O)c3ccc(Cl)s3)c(=O)n2[nH]1	none
COc1ccc(CCN2CC(C(=O)N(C)Cc3ccc(C)o3)CCC2=O)cc1 (stereo unspecified)	Shiga toxin inh 74, CHX counter 38
CC(C)(C)C1CCC(C(=O)OCC(=O)N2CCN(C(=O)c3ccco3)CC2)CC1 (stereo unspecified)	none
CCCCNC(=O)C1CC(c2cccc([N+](=O)[O-])c2)=NO1 (stereo unspecified)	Shiga toxin inh 83.1, CHX counter 25.3
Cc1ccc(C(=O)Nc2ccccc2C(=O)N2CCCCC2C)cc1 (stereo unspecified)	Pf growth 96h 12µM
S=C(Nc1cccc(Cl)c1)NC1CC2CCCC(C1)N2C1CCCC1 (stereo unspecified)	Pf growth 96h inconclusive, Pf growth 48h 3.3µM
Cc1nnc2sc(-c3ccc(NC(=O)CSc4ccc(Cl)cc4)cc3)nn12	Pf growth 96h inconclusive, Pf growth 48h 5.2µM
CC(C)(C)c1ccc(NC(=O)c2cc[n+]([O-])cc2)cc1	none
COc1cccc(N2CCN(c3nc(-c4ccccc4C)cc(=O)[nH]3)CC2)c1	Pf growth 96h inconclusive, Pf growth 48h inconclusive
Clc1ccc(OCc2nnc3n2CCCCC3)c(Cl)c1	Shiga toxin inh 56, CHX counter 28
O=C(O)Cn1nnc(COc2ccccc2)n1	none
Cc1ccc(C2N=C(N)Nc3nc(=O)c4ccccc4n32)cc1 (stereo unspecified)	Pf growth 96h 9.3µM, NS1 inh inconclusive, Pf growth 48h inconclusive
CC(C)(C)NCCOCCOc1ccccc1-c1ccccc1	Pf growth 96h 3.7µM, Pf growth 48h inconclusive
Nn1c(SCc2cccc(F)c2)nnc1-c1ccncc1	none
COc1ccccc1C(CCNS(=O)(=O)c1ccc(C)cc1)c1ccco1 (stereo unspecified)	Pf growth 96h inconclusive, Pf growth 48h inconclusive
CC(C)(C)N(Cc1ccccc1)C(=O)CN1C(=O)c2ccccc2C1=O	Shiga toxin inh 55, CHX counter 38
COc1cc(NC2c3ccccc3C(=O)N2c2cc(C)ccn2)cc(OC)c1OC (stereo unspecified)	Pf growth 96h inconclusive, Shiga toxin inh 58.3, CHX counter 22.8 (no result: Pf growth 48h)
CCCCSc1nc(SCC(=O)NCc2ccco2)c2c3c(sc2n1)COC(C)(CC)C3 (stereo unspecified)	Pf growth 96h 9.3µM, Pf growth 48h inconclusive
Cc1ccc(C(=O)CC2(O)C(=O)N(CN3CCOCC3)c3ccccc32)cc1 (stereo unspecified)	Shiga toxin inh 44, Pf growth 48h inconclusive, CHX counter 18
CCCN(CCC)S(=O)(=O)c1ccc(C(=O)Nc2nnc(COC)o2)cc1	Pf growth 48h 14.7µM (no result: NS1 inh)
COc1ccccc1Oc1ccc(N/C=C/C(=O)C(C)(C)C)cc1	none
Cc1ccc(C)c(NC(=O)COC(=O)CC2c3ccccc3CCN2S(=O)(=O)c2ccc(F)cc2)c1 (stereo unspecified)	Pf growth 48h inconclusive
c1ccc(Nc2ccccc2Nc2ccccn2)nc1	Pf growth 48h inconclusive
COC(=O)CCC(=O)OC1(C)C(=O)C=C2C=C(C3CC3)N(CC(C)C)C=C2C1=O (stereo unspecified)	Pf growth 96h 1.85µM, Pf growth 48h 2.94µM
NC(=O)C1CCN(CC(=O)Nc2cccc(C(=O)Nc3cccc(C(F)(F)F)c3)c2)CC1	Pf growth 96h inconclusive, Pf growth 48h 1.2µM
COc1ccc(S(=O)(=O)n2ccc(-c3ccc4c(c3)CCC(C)(C)O4)n2)cc1	Pf growth 96h 9.28µM, Pf growth 48h 10.4µM
COc1ccnc(Oc2cccc(C(F)(F)F)c2)c1C(=O)N/C=N/OCc1ccccc1F	Pf growth 96h inconclusive, Pf growth 48h inconclusive
Cc1ccc(Cl)cc1NC(=O)CCCN1C(=O)c2cccnc2C1=O	none (no result: NS1 inh)
CC(=O)Nc1ccc(SCC(=O)c2cc(C)n(C)c2C)cc1	none (no result: Pf growth 48h)
N#Cc1ccc(-c2ccc(OCC(=O)NCCc3ccccc3)cc2)cc1	Pf growth 96h inconclusive, NS1 inh inconclusive
COCCn1c(-c2ccc(C)cc2)nc2oc3cc(OC)ccc3c(=O)c2c1=O	Pf growth 96h inconclusive, Pf growth 48h 4.1µM
Cc1ccc(N(CC(=O)NC2CCCC2)C(=O)CNC(=O)c2cccs2)cc1F	none
COc1ccc(CN(C(=O)c2cc(=O)c3ccccc3o2)C2CCS(=O)(=O)C2)cc1 (stereo unspecified)	Pf growth 96h inconclusive
O=C(CC(=O)N/N=C\c1ccc([N+](=O)[O-])cc1)NCCc1ccccc1	none
COc1cc2c(cc1OC)CN(C(=S)Nc1ccc(Cl)cc1)CC2	none
COc1cccc2c(=O)c(C(=O)O)c[nH]c12	none (no result: Pf growth 96h)
Cc1ccccc1OCCCn1c(=O)sc2ccccc21	Shiga toxin inh 106, CHX counter 66
CCN(CC)CCNc1nc(-n2nc(C)cc2C)nc2sc3c(c12)CC(C)(C)OC3	Pf growth 96h inconclusive, Pf growth 48h inconclusive, CHX counter 12
O=C(NC1CC2CCCC(C1)N2C(=O)Nc1cccc(F)c1)C1CC1 (stereo unspecified)	none
CCNC(=S)N/N=C/c1ccc(-c2ccccc2)o1	Shiga toxin inh 49, CHX counter 24
C/C=C/c1ccccc1OCc1ccc(C(=O)OC)o1	none
c1cc2c(cc1NC1CCCCCC1)OCO2	Pf growth 96h inconclusive, CHX counter 16
COc1ccc(NC(=O)CN(c2ccc(OC)cc2)S(=O)(=O)c2ccc(OC)c(OC)c2)cc1	none
O=C(O)/C=C/C(=O)Nc1ccc(NC(=O)c2ccccc2)c(Cl)c1	Pf growth 96h inconclusive (no result: NS1 inh)
CCOC(=O)c1[nH]c(C)c(C(=O)NCc2ccc(C)cc2)c1C	Pf growth 96h inconclusive (no result: Pf growth 48h)
CC(C)(C)c1ccc(C(=O)Nc2ccccc2C(=O)NCCN2CCOCC2)cc1	CHX counter 13
Cc1ccc(C(=O)O/N=C/c2c(N3CCOCC3)n(C)c3ccccc23)cc1	Pf growth 96h 3.3µM, Pf growth 48h inconclusive
CC(C)(C)NC(=O)CSc1nc2ccc(NC(=O)CSc3nnnn3Cc3ccccc3)cc2s1	Pf growth 96h 4.65µM (no result: Pf growth 48h)
N=C(N)SCc1ccccn1	Pf growth 48h inconclusive
O=C(Cc1ccc(NS(=O)(=O)c2ccc(F)cc2)cc1)NCc1ccccc1	Pf growth 96h inconclusive (no result: Pf growth 48h)
Cc1ccccc1OCc1nc2ccccc2n1C	CHX counter 32 (no result: Shiga toxin inh)
C=CCn1c(-c2sccc2C)n[nH]c1=S	none
COc1cccc(NC(=O)c2ccc(NCCCN3CCC(C)CC3)c([N+](=O)[O-])c2)c1	Pf growth 96h inconclusive, Pf growth 48h 2.08µM (no result: NS1 inh)
